From the supplement of paper PMC10849652
Targets with a hit are over-represented here; the source holds about 7,900 in all. About 0.6% of all pairs of compound and target were hits.

Assays:
Assay in all cases: log2 fold change, soluble protein after heating vs DMSO (PISA); higher = thermal stabilisation; K562 cells, 10 uM, 30 min; active = over 0.2 and 3.5 SD of the protein, either way, in both replicates (recomputed)
bafetinib = compound: Cc1ccc(NC(=O)c2ccc(CN3CC[C@H](N(C)C)C3)c(C(F)(F)F)c2)cc1Nc1nccc(-c2cncnc2)n1 [bafetinib]
Summary of the method: (§1)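 Soluble protein was defined as the supernatant after 21,000xg for 90 min. It came from K562 cells at 2×10^6 cells/mL given 10 μM compound for 30 min, heated in aliquots for 3 min across 48°C-58°C, pooled, and extracted in PBS with 0.5% NP-40 at 4°C, and was quantified by TMTpro 16plex LC-MS/MS with equalised channel sums. Thermal stability against control samples, from duplicates, is reported as log2 fold change.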

[1] = compound: Cc1cccc(CC(=O)N2CCc3c2ccc(-c2cn(C)c4ncnc(N)c24)c3F)n1
Summary of the method: as §1

nilotinib = compound: Cc1cn(-c2cc(NC(=O)c3ccc(C)c(Nc4nccc(-c5cccnc5)n4)c3)cc(C(F)(F)F)c2)cn1 [nilotinib]
Summary of the method: as §1

[2] = compound: Cc1nc(Nc2n[nH]c3c2CN(C(=O)N[C@H](CN(C)C)c2ccccc2)C3(C)C)c2sccc2n1
Summary of the method: as §1

dasatinib = compound: Cc1nc(Nc2ncc(C(=O)Nc3c(C)cccc3Cl)s2)cc(N2CCN(CCO)CC2)n1 [dasatinib]
Summary of the method: as §1

[3] = compound: Cc1ncc(-c2ccnc(Nc3ccc(S(C)(=O)=O)cc3)n2)n1C(C)C
Summary of the method: as §1

[4] = compound: Cn1cc(-c2ccc3c(c2)CCN3C(=O)Cc2cccc(C(F)(F)F)c2)c2c(N)ncnc21
Summary of the method: as §1

[5] = compound: Cn1cc(-c2ccc3nnc(C(F)(F)c4ccc5ncccc5c4)n3n2)cn1
Summary of the method: as §1

tipifarnib = compound: Cn1cncc1[C@@](N)(c1ccc(Cl)cc1)c1ccc2c(c1)c(-c1cccc(Cl)c1)cc(=O)n2C [tipifarnib]
Summary of the method: as §1

mubritinib = compound: FC(F)(F)c1ccc(/C=C/c2nc(COc3ccc(CCCCn4ccnn4)cc3)co2)cc1 [mubritinib]
Summary of the method: as §1

[6] = compound: NC(=O)Nc1cc(-c2cccc(F)c2)sc1C(=O)N[C@H]1CCCNC1
Summary of the method: as §1

[7] = compound: NC(=O)c1cnc(N[C@@H]2CCCC[C@@H]2N)nc1Nc1cccc(-n2nccn2)c1
Summary of the method: as §1

[8] = compound: NC1(c2ccc(-c3nc4ccn5c(=O)[nH]nc5c4cc3-c3ccccc3)cc2)CCC1
Summary of the method: as §1

[9] = compound: NCC(=O)Nc1ccc(-n2nc(C(F)(F)F)cc2-c2ccc3c(ccc4ccccc43)c2)cc1
Summary of the method: as §1

entinostat = compound: Nc1ccccc1NC(=O)c1ccc(CNC(=O)OCc2cccnc2)cc1 [entinostat]
Summary of the method: as §1

vorinostat = compound: O=C(CCCCCCC(=O)Nc1ccccc1)NO [vorinostat]
Summary of the method: as §1

citarinostat = compound: O=C(CCCCCCNC(=O)c1cnc(N(c2ccccc2)c2ccccc2Cl)nc1)NO [citarinostat]
Summary of the method: as §1

silmitasertib = compound: O=C(O)c1ccc2c(c1)nc(Nc1cccc(Cl)c1)c1ccncc12 [silmitasertib]
Summary of the method: as §1

[10] = compound: O=C1NC(=O)C(c2cnc3ccccn23)=C1c1cn2c3c(cc(F)cc13)CN(C(=O)N1CCCCC1)CC2
Summary of the method: as §1

[11] = compound: c1cc(OCCN2CCCCC2)cc(-c2n[nH]c3ccc(-c4nnc[nH]4)cc23)c1
Summary of the method: as §1

Measured: log2 fold change

PCBP1 (UniProt Q15365)
inactive: bafetinib -0.007 | [1] 0.033 | nilotinib -0.057 | [2] -0.086 | dasatinib -0.111 | [3] -0.026 | [4] 0.064 | [5] -0.004 | tipifarnib -0.119 | mubritinib -0.011 | [6] 0.007 | [7] -0.015 | [8] -0.069 | [9] -0.021 | entinostat 0.044 | vorinostat 0.055 | citarinostat 0.075 | silmitasertib 0.028 | [10] -0.046 | [11] 0.002

PSMB6 (UniProt P28072)
Sequence of UniProt P28072 (P28072 whole entry, looked up): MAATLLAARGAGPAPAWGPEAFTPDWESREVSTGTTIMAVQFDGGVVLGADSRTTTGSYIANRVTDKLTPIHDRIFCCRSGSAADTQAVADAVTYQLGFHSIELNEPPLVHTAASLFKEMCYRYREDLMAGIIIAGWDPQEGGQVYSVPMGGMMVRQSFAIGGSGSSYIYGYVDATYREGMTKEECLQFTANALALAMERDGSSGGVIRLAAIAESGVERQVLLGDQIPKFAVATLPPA
inactive: bafetinib 0.06 | [1] -0.053 | nilotinib 0.028 | [2] 0.049 | dasatinib 0.098 | [3] -0.011 | [4] -0.068 | [5] -0.027 | tipifarnib 0.125 | mubritinib -0.014 | [6] 0.024 | [7] 0.006 | [8] 0.046 | [9] 0.044 | entinostat -0.054 | vorinostat -0.093 | citarinostat -0.046 | silmitasertib -0.004 | [10] 0.044 | [11] -0.034

PRKAA1 isoform 2 (UniProt Q13131)
Sequence of UniProt Q13131 (Q13131 whole entry, looked up): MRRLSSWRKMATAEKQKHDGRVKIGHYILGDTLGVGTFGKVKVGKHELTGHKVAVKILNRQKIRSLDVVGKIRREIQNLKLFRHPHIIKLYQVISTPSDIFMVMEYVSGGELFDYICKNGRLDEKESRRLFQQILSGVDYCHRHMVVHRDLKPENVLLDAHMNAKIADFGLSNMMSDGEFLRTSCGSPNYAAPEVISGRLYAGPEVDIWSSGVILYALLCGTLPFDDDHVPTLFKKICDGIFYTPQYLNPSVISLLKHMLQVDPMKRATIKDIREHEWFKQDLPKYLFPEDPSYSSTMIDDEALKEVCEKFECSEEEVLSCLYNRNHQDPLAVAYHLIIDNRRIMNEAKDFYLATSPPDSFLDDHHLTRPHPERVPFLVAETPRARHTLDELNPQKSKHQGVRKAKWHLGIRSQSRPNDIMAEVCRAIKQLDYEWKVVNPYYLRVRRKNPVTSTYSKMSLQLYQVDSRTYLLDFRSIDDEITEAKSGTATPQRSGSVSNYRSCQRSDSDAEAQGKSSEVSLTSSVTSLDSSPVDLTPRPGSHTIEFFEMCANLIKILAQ
inactive: bafetinib -0.096 | [1] 0.035 | nilotinib -0.029 | dasatinib -0.069 | [3] -0.011 | [4] 0.082 | [5] 0.028 | tipifarnib -0.012 | mubritinib -0.012 | [6] -0.141 | [7] -0.009 | [8] -0.049 | [9] -0.007 | entinostat 0.002 | vorinostat 0.052 | citarinostat 0.044 | silmitasertib -0.006 | [10] -0.007 | [11] -0.056
active: [2] -0.206

PRPSAP2 (UniProt O60256)
Sequence of UniProt O60256 (O60256 whole entry, looked up): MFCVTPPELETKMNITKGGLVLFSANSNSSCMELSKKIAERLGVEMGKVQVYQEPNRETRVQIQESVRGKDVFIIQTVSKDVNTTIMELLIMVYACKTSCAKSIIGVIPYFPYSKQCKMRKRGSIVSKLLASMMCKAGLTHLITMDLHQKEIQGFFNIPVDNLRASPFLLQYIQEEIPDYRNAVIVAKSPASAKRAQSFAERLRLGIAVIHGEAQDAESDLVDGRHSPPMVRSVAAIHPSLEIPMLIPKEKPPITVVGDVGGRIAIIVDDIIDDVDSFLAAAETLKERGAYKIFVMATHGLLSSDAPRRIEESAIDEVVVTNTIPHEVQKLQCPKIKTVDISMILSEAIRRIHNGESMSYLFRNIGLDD
inactive: bafetinib -0.034 | [1] 0.124 | nilotinib -0.024 | [2] 0.064 | dasatinib -0.028 | [3] -0.005 | [4] -0.037 | [5] -0.018 | tipifarnib 0.023 | mubritinib -0.008 | [6] -0.146 | [7] 0.1 | [8] 0.019 | [9] 0.034 | entinostat -0.109 | vorinostat 0.003 | citarinostat -0.02 | silmitasertib 0.011 | [10] -0.052 | [11] -0.03

PSMD9 (UniProt O00233)
Sequence of UniProt O00233 (O00233 whole entry, looked up): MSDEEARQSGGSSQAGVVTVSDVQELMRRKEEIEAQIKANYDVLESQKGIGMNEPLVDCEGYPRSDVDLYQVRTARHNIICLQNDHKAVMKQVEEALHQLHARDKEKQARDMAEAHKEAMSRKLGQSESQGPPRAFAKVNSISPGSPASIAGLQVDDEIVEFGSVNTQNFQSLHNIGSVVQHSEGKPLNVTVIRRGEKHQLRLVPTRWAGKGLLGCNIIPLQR
inactive: bafetinib -0.038 | [1] 0.199 | nilotinib -0.011 | [2] 0.016 | dasatinib 0.037 | [3] 0.008 | [4] 0.018 | [5] 0.034 | tipifarnib 0.04 | mubritinib 0.009 | [6] 0.041 | [7] 0.017 | [8] 0.022 | [9] 0.072 | entinostat 0.017 | vorinostat 0.086 | citarinostat 0.029 | silmitasertib -0.013 | [10] -0.027 | [11] 0.005

PRPF40A (UniProt O75400)
inactive: bafetinib -0.014 | [1] 0.005 | nilotinib -0.085 | [2] -0.058 | dasatinib -0.05 | [3] -0.135 | [4] 0.082 | [5] 0.048 | tipifarnib 0.045 | mubritinib -0.013 | [6] -0.014 | [7] -0.001 | [8] 0 | [9] -0.062 | entinostat 0.114 | vorinostat 0.048 | citarinostat 0.079 | silmitasertib -0.038 | [10] 0.003 | [11] -0.067

PPP2R5C isoform 5 (UniProt Q13362)
Sequence of UniProt Q13362 (Q13362 whole entry, looked up): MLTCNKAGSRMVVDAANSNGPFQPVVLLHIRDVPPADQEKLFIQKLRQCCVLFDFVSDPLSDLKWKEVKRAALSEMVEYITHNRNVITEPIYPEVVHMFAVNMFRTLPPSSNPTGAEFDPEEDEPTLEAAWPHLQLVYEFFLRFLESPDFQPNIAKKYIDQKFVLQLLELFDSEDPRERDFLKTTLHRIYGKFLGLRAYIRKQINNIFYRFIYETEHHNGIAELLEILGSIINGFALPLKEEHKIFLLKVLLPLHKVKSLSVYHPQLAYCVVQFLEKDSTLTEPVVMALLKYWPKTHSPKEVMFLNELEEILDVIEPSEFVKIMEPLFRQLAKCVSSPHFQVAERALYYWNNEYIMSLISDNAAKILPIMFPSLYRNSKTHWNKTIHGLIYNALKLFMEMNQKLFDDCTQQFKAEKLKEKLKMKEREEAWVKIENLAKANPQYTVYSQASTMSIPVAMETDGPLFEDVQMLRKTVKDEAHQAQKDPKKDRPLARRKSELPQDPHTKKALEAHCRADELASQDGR
inactive: bafetinib -0.024 | [1] 0.005 | nilotinib -0.168 | [2] -0.026 | dasatinib -0.227 | [3] 0.026 | [4] 0.031 | [5] -0.06 | tipifarnib -0.099 | mubritinib 0.042 | [6] 0.003 | [7] 0.011 | [8] -0.134 | [9] -0.027 | entinostat 0.018 | vorinostat -0.044 | citarinostat 0.169 | silmitasertib -0.005 | [10] -0.053 | [11] -0.01

PEA15 isoform 2 (UniProt Q15121)
active: [2] -0.4
inactive: bafetinib -0.077 | [1] -0.008 | nilotinib 0 | dasatinib -0.026 | [3] -0.004 | [4] 0.036 | [5] 0.021 | tipifarnib 0.04 | mubritinib 0.054 | [6] 0.021 | [7] -0.118 | [8] -0.103 | [9] 0.016 | entinostat 0.075 | vorinostat -0.009 | citarinostat 0.049 | silmitasertib 0.045 | [10] -0.067 | [11] -0.209

PGGT1B (UniProt P53609)
inactive: bafetinib -0.069 | [1] -0.024 | nilotinib -0.007 | [2] -0.059 | dasatinib 0.075 | [3] 0.009 | [4] -0.027 | [5] 0.004 | tipifarnib 0.134 | mubritinib 0.062 | [6] -0.048 | [7] -0.014 | [8] -0.062 | [9] -0.021 | entinostat -0.047 | vorinostat -0.046 | citarinostat 0.038 | silmitasertib 0.021 | [10] 0.02 | [11] -0.042

PHAX (UniProt Q9H814)
Sequence of UniProt Q9H814 (Q9H814 whole entry, looked up): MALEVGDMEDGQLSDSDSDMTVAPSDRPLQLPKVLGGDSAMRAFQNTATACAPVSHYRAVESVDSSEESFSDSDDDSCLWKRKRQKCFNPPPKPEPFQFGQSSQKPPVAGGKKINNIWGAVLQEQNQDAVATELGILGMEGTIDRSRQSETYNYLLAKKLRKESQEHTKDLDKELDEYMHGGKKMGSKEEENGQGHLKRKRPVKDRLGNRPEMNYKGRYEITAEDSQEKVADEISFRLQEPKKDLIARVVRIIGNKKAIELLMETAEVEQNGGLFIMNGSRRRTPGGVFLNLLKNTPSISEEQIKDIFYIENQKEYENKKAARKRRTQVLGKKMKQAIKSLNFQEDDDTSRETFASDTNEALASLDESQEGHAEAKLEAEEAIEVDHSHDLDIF
inactive: bafetinib -0.056 | [1] -0.117 | nilotinib 0.028 | [2] -0.176 | dasatinib 0.03 | [3] -0.096 | [4] -0.033 | [5] 0.006 | tipifarnib 0.011 | mubritinib 0.013 | [6] 0.008 | [7] -0.084 | [8] -0.003 | [9] 0.013 | entinostat -0.022 | vorinostat -0.006 | citarinostat 0.041 | silmitasertib 0.092 | [10] 0.046 | [11] -0.029

POLR2D (UniProt O15514)
inactive: bafetinib 0.009 | [1] -0.076 | nilotinib -0.028 | [2] 0.122 | dasatinib -0.013 | [3] 0.202 | [4] -0.036 | [5] 0.034 | tipifarnib -0.01 | mubritinib 0.052 | [6] 0.04 | [7] 0.145 | [8] -0.016 | [9] 0.022 | entinostat -0.026 | vorinostat -0.133 | citarinostat -0.078 | silmitasertib 0.049 | [10] -0.015 | [11] -0.06

PTMA (UniProt P06454)
Sequence of UniProt P06454 (P06454 whole entry, looked up): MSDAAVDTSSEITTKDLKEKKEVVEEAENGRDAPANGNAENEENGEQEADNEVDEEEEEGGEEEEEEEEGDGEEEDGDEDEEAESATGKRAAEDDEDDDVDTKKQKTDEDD
active: silmitasertib -0.628
inactive: bafetinib -0.076 | [1] -0.047 | nilotinib 0.023 | [2] 0.001 | dasatinib -0.01 | [3] -0.031 | [4] 0.177 | [5] -0.147 | tipifarnib -0.02 | mubritinib 0.109 | [6] 0.279 | [7] 0.2 | [8] 0.217 | [9] 0.157 | entinostat 0.052 | vorinostat -0.026 | citarinostat -0.018 | [10] 0.021 | [11] 0.099

PSMD2 (UniProt Q13200)
Sequence of UniProt Q13200 (Q13200 whole entry, looked up): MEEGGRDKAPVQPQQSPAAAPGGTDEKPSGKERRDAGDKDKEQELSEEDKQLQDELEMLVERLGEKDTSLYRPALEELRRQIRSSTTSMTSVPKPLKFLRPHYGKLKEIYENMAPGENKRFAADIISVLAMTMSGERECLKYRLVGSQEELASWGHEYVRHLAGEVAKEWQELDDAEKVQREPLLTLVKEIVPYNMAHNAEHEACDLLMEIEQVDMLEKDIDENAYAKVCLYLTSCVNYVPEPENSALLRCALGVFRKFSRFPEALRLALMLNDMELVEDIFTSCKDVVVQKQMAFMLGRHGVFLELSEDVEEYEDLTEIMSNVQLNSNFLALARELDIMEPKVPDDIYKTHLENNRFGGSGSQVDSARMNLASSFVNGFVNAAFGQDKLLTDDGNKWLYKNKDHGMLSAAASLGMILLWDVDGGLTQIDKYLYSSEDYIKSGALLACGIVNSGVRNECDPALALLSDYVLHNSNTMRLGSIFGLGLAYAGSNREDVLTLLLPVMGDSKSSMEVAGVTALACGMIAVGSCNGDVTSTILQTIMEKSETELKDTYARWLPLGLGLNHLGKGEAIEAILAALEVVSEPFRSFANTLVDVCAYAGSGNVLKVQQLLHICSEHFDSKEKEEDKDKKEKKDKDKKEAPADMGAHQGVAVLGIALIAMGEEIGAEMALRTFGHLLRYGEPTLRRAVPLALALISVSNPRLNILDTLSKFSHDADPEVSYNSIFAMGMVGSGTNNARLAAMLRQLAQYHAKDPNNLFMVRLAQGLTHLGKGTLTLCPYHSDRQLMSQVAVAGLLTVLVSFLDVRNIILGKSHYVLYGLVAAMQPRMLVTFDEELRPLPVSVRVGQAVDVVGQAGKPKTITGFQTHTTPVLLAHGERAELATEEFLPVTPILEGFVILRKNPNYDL
inactive: bafetinib 0.079 | [1] 0 | nilotinib -0.031 | [2] 0.061 | dasatinib 0.031 | [3] -0.005 | [4] -0.12 | [5] -0.006 | tipifarnib 0.07 | mubritinib -0.038 | [6] -0.018 | [7] 0.012 | [8] 0.005 | [9] 0.038 | entinostat -0.024 | vorinostat 0.01 | citarinostat -0.006 | silmitasertib -0.018 | [10] 0.03 | [11] -0.082

PDE12 (UniProt Q6L8Q7)
inactive: bafetinib -0.013 | [1] 0.002 | nilotinib -0.004 | [2] 0.017 | dasatinib -0.061 | [3] -0.006 | [4] 0.067 | [5] 0.066 | tipifarnib -0.078 | mubritinib 0.066 | [6] -0.036 | [7] 0.07 | [8] -0.069 | [9] -0.008 | entinostat 0.017 | vorinostat -0.003 | citarinostat 0.044 | silmitasertib -0.014 | [10] -0.089 | [11] 0.047

POLD3 (UniProt Q15054)
Sequence of UniProt Q15054 (Q15054 whole entry, looked up): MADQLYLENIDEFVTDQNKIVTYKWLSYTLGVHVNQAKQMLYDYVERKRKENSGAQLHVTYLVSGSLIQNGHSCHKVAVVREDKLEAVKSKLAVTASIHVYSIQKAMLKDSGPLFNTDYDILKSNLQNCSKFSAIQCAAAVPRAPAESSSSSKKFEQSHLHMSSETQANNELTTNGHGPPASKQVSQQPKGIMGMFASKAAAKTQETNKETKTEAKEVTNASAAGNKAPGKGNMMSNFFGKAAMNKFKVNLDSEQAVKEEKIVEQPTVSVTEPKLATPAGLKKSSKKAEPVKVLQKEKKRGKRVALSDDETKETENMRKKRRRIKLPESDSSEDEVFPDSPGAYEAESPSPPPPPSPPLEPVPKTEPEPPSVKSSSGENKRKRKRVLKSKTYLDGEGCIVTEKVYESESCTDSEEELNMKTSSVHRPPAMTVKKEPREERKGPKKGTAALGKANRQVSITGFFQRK
inactive: bafetinib 0.846 | [1] 0.058 | nilotinib -0.014 | [2] -0.052 | dasatinib -0.068 | [3] 0.096 | [4] 0.028 | [5] 0.044 | tipifarnib -0.01 | mubritinib 0.024 | [6] 0.035 | [7] -0.143 | [8] -0.107 | [9] -0.108 | entinostat 0.134 | vorinostat -0.008 | citarinostat 0.003 | silmitasertib -0.022 | [10] -0.013 | [11] 0.109

PC (UniProt P11498)
Sequence of UniProt P11498 (P11498 whole entry, looked up): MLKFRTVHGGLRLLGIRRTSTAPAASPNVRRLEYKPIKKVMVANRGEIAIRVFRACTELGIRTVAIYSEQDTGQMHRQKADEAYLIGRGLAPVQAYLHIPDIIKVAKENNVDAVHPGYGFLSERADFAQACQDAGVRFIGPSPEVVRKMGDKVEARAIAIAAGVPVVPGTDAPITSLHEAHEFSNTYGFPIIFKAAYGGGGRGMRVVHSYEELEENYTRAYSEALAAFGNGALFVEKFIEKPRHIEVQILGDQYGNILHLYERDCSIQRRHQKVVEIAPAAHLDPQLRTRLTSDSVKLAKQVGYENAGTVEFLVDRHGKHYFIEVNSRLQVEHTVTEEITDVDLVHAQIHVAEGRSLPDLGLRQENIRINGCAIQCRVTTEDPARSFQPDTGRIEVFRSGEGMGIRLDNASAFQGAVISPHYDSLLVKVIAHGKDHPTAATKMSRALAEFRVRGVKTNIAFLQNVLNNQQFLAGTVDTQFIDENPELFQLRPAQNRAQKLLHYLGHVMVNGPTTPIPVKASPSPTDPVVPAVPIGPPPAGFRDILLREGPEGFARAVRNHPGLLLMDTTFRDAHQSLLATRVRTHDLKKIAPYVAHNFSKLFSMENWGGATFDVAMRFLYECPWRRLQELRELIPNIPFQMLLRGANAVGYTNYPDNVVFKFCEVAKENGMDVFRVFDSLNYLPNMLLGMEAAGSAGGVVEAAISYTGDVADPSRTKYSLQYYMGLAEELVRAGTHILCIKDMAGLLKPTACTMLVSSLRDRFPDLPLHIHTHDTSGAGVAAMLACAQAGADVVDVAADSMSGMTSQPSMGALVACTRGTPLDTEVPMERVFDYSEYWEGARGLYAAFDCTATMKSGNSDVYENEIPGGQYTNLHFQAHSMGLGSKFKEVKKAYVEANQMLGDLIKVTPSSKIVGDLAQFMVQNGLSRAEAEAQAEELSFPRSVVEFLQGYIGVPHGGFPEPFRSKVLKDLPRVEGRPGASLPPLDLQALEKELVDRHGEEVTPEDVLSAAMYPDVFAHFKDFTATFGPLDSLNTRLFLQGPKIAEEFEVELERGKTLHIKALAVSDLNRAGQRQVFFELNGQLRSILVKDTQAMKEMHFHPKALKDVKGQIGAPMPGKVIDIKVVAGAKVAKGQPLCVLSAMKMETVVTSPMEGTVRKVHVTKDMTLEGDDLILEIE
inactive: bafetinib 0.096 | [1] 0.102 | nilotinib -0.014 | [2] 0.121 | dasatinib 0.005 | [3] -0.007 | [4] 0.047 | [5] 0.074 | tipifarnib -0.097 | mubritinib 0.024 | [6] -0.025 | [7] 0.027 | [8] -0.084 | [9] 0.004 | entinostat -0.003 | vorinostat -0.044 | citarinostat 0.053 | silmitasertib -0.122 | [10] -0.099 | [11] 0.112
